Measurements: PubChem BioAssay (NCI)
The panel holds about 83,000 compounds, 20% with a hit somewhere; the sample as a whole holds those more often.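 A percent growth of 40 corresponds to 60% growth inhibition; 0 means no net growth; -100 means all cells died. Active threshold: below 10.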 Values without a mark were called inactive. The source made the active and inactive calls.

Legend:
Assay in all cases: NCI-60 one-dose screen, 48 h (100 = growth as untreated, 0 = no growth, -100 = all killed)
Settings in all cases: 10 µM unless noted
NCI-H23 lung = system: NCI-H23 lung
NCI-H322M lung = system: NCI-H322M lung
HOP-62 NSCLC = system: HOP-62 NSCLC
NCI-H460 lung = system: NCI-H460 lung
HOP-92 NSCLC = system: HOP-92 NSCLC
NCI-H522 lung = system: NCI-H522 lung
A549/ATCC NSCLC = system: A549/ATCC NSCLC
786-0 renal = system: 786-0 renal
COLO 205 colon = system: COLO 205 colon
DU-145 prostate = system: DU-145 prostate
K-562 leukemia = system: K-562 leukemia
MALME-3M melanoma = system: MALME-3M melanoma
MDA-MB-231 breast = system: MDA-MB-231 breast
RXF 393 renal = system: RXF 393 renal
SF-268 CNS = system: SF-268 CNS
SF-295 CNS = system: SF-295 CNS
SF-539 CNS = system: SF-539 CNS
UACC-257 melanoma = system: UACC-257 melanoma
M14 melanoma = system: M14 melanoma
HCT-15 colon = system: HCT-15 colon

SMILES	growth (NCI-H23 lung)	growth (NCI-H322M lung)	growth (HOP-62 NSCLC)	growth (NCI-H460 lung)	growth (HOP-92 NSCLC)	growth (NCI-H522 lung)	growth (A549/ATCC NSCLC)	growth (786-0 renal)	growth (COLO 205 colon)	growth (DU-145 prostate)	growth (K-562 leukemia)	growth (MALME-3M melanoma)	growth (MDA-MB-231 breast)	growth (RXF 393 renal)	growth (SF-268 CNS)	growth (SF-295 CNS)	growth (SF-539 CNS)	growth (UACC-257 melanoma)	growth (M14 melanoma)	growth (HCT-15 colon)
COc1ccc2[nH]c(O)c(N=NC(=O)c3oc4ccccc4c3C)c2c1	10.6%	30.6%	-24.1% (active)	-22.8% (active)	-44% (active)	54.3%	-23.6% (active)	-66.9% (active)	22.8%	17.6%	42.5%	-29.5% (active)	23.8%	-36.2% (active)	57.7%	5.05% (active)	37.5%	50%	28.7%	41.1%
O=C(Nc1ccc(F)c(Cl)c1)Nc1ccc(Cl)c(Cl)c1	86.1%	102%	74.2%	76.9%	65.1%	66.4%	71.8%	87.2%	89%	88.4%	15.4%	57.5%	76%	72.8%	88.1%	36.6%	80.3%	84.1%	53.6%	53.1%
COc1ccc(-c2nsc3c2NC(=O)CC3c2cccc(OC)c2)cc1 (stereo not given)	43.3%	57%	39.1%	17.6%	49.9%	25.5%	37.1%	49.6%	-11.7% (active)	13.7%	18.9%	41.5%	73.3%	16.8%	62.3%	15.5%	13%	74.7%	28.6%	26.4%
c1ccc2cc3c(Nc4ccc(N5CCOCC5)cc4)ccnc3cc2c1	95%	111%	100%	86.5%	104%	97.5%	85%	91.6%	106%	97.2%	72.7%	98.1%	91.3%	92%	87.6%	98%	92.4%	108%	99.9%	91.1%
COc1ccccc1N1CCN(C(CNS(=O)(=O)c2ccc(Cl)cc2)c2cccnc2)CC1 (stereo not given)	96.6%	128%	94%	77.1%	79.5%	110%	90.8%	42.4%	108%	85.1%	28.4%	60.2%	71%	36.3%	90.8%	2.26% (active)	64.9%	120%	104%	49%
Cc1nc(Nc2cn[nH]c2C(=O)Nc2ccc(CN3CCN(C)CC3)cc2)c2ccsc2n1	95.5%	88.1%	107%	109%	90.6%	72%	66.9%	65.1%	94.1%	102%	72.2%	132%	82.4%	61.7%	88.2%	118%	78.4%	98.3%	98.9%	81%
O=C(Nc1ccc(Br)cc1F)c1cc(Cl)ccc1O	-8.01% (active)	4.59% (active)	-14% (active)	3.19% (active)	-18.8% (active)	-8.76% (active)	8.65% (active)	-6.93% (active)	24.2%	11.8%	5.34% (active)	-34.7% (active)	-27.9% (active)	-0.138% (active)	2.69% (active)	-62.6% (active)	-1.11% (active)	-14% (active)	-28.3% (active)	2.29% (active)
O=c1cc(NC2CCN(CCCc3ccccc3)CC2)c2cc(Cl)ccc2o1	-1.92% (active)	0.794% (active)	0.321% (active)	-6.31% (active)	-26.1% (active)	-31.2% (active)	0.692% (active)	18.1%	-98.4% (active)	15.5%	5.97% (active)	-30.4% (active)	-62.2% (active)	-25.3% (active)	17.2%	-44.1% (active)	19.4%	-31.5% (active)	4.04% (active)	14.1%
CC1=C(C(=O)OCC2CCN(C(=O)OC(C)(C)C)CC2)[C@@H](c2cccc(C#N)c2)C2=C(CC(C)(C)CC2=O)N1	53.3%	57.1%	65.8%	8.58% (active)	79.9%	29.6%	35.5%	41.5%	38.6%	38.5%	25.5%	48.5%	61.1%	71%	50.5%	27.5%	41.7%	61.4%	35.7%	19.5%
COc1ccc(CSc2nnc(SCC(=O)Nc3ccc(Cl)cc3)s2)cc1	80.5%	65.4%	89%	37.6%	78%	67.7%	62.4%	68.7%	56.1%	65.2%	15.6%	121%	72.1%	104%	70.5%	-12.6% (active)	86.6%	99%	39.9%	48.1%
CCOC(=O)c1ccc2[nH]c(-c3ccccc3)cc(=O)c2c1	99.7%	98.2%	106%	101%	92.5%	101%	95.7%	104%	109%	103%	97.2%	104%	94.5%	103%	103%	106%	97.2%	98.7%	98.9%	92.8%
COc1ccc(/C=C/C(=O)c2c(C)nc3ccccc3c2/C=C/c2ccccc2)c(OC)c1	73.4%	89.3%	108%	80.3%	66.8%	70.5%	78.5%	94.1%	94.7%	90.4%	69.6%	106%	68.9%	89.6%	80.7%	90.9%	100%	104%	97.3%	72.2%
COC(=O)[C@@H]1CCCN1C(=O)[C@H]1CCCN1C(=O)[C@@H](Cc1c[nH]c2ccccc12)NC(=S)Nc1cc(C(F)(F)F)cc(C(F)(F)F)c1	63.8%	38.8%	65.2%	16.2%	80.9%	69.8%	28.4%	52.5%	22%	57.7%	27.6%	71.1%	25.4%	48.5%	38%	-52.2% (active)	62%	69.5%	39.8%	43.5%
COc1cccc(/C=C/C(=O)c2c(C)nc3ccccc3c2/C=C/c2ccccc2)c1OC	31.2%	45.3%	55.2%	2.78% (active)	60.7%	3.88% (active)	30.9%	42.4%	56.3%	4.24% (active)	9.13% (active)	69.1%	20.9%	15.4%	38.8%	46.5%	58.8%	46.1%	36.3%	5.81% (active)
O=C(CCc1nnc2sc(Cc3ccccc3Cl)nn12)c1nc2ncccc2[nH]1	89.9%	93.5%	92.3%	97.8%	78.4%	81.5%	104%	105%	109%	101%	102%	94.4%	73%	104%	85.5%	99.6%	94.2%	107%	96.5%	98.9%
N#C/C(=C1\SC(=O)CN1c1ccccc1)c1nc2ccccc2s1	75.8%	102%	94.4%	97.1%	102%	80.5%	97%	102%	103%	99.7%	82.8%	99.3%	85.5%	105%	103%	84.2%	97.6%	97%	91.2%	95.8%
